Data reported in PubChem BioAssay (NCI).
Compounds without any hit were thinned out: in the full panel of roughly 83,000, 20% have a hit.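 Interpretation: 100, growth as untreated; towards 0, rising growth inhibition; 0, no net growth; 0 to -100, cell death. Compounds scoring below 10 were considered active.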 Active and inactive are the calls of the source.

What was measured:
Experiment in all cases: NCI-60 one-dose screen, 48 h (100 = growth as untreated, 0 = no growth, -100 = all killed)
HCT-15 colon = settings: 10 µM unless noted
HT29 colon = settings: 10 µM unless noted
SNB-75 CNS = settings: 10 µM unless noted
U251 CNS = settings: 10 µM unless noted
PC-3 prostate = settings: 10 µM unless noted
SK-MEL-5 melanoma = settings: 10 µM unless noted
UACC-62 melanoma = settings: 10 µM unless noted
LOX IMVI melanoma = settings: 10 µM unless noted
SK-MEL-28 melanoma = settings: 10 µM unless noted
EKVX NSCLC = settings: 10 µM unless noted
SN12C renal = settings: 10 µM unless noted
UO-31 renal = settings: 10 µM unless noted
TK-10 renal = settings: 10 µM unless noted
ACHN renal = settings: 10 µM unless noted
CAKI-1 renal = settings: 10 µM
CCRF-CEM leukemia = settings: 10 µM unless noted
MOLT-4 leukemia = settings: 10 µM unless noted
SNB-19 CNS = settings: 10 µM unless noted
A498 renal = settings: 10 µM unless noted
SK-MEL-2 melanoma = settings: 10 µM unless noted

Measured: growth

CCc1ccc(NC(=O)N[C@@H](Cc2cccc(F)c2)C(=O)N[C@@H]2C(=O)N3CCC[C@H]3C(=O)N3CCCC[C@H]3C(=O)N[C@@H](CO)C(=O)N3C[C@H](C)C[C@H]3C(=O)O[C@H]2C)c(F)c1
inactive: HCT-15 colon 15.1% | HT29 colon 36.1% | SNB-75 CNS 26.4% | U251 CNS 30.9% | PC-3 prostate 17.5% | UACC-62 melanoma 27.2% | LOX IMVI melanoma 24.9% | SK-MEL-28 melanoma 44.6% | EKVX NSCLC 34% | SN12C renal 20.3% | UO-31 renal 29.4% | TK-10 renal 61.1% | ACHN renal 32.2% | CAKI-1 renal 17.5% | CCRF-CEM leukemia 37.7% | MOLT-4 leukemia 39.3%
active: SK-MEL-5 melanoma 0.508%

CCC(CC)n1c(=O)c(SC2=NC3C(NN2)N(CC)C(=O)N3CC)c(C(=O)O)c2ccccc21 (stereo unspecified)
active: HT29 colon 2.44% | SK-MEL-5 melanoma 6.37% | A498 renal -10.5%
inactive: HCT-15 colon 14.2% | SNB-75 CNS 39.6% | SNB-19 CNS 35.2% | U251 CNS 14.8% | UACC-62 melanoma 22.5% | LOX IMVI melanoma 23% | SK-MEL-28 melanoma 65.4% | EKVX NSCLC 52.8% | SN12C renal 20.1% | TK-10 renal 68.8% | ACHN renal 27.7% | CAKI-1 renal 36.6% | CCRF-CEM leukemia 16.6% | MOLT-4 leukemia 16.2%

O=C(NNc1nc2cc(F)ccc2n2cncc12)c1cnccn1
active: SK-MEL-5 melanoma -11.6% | ACHN renal 9.12% | CAKI-1 renal 7.86% | MOLT-4 leukemia 6.82%
inactive: HCT-15 colon 27.9% | HT29 colon 33.1% | SNB-75 CNS 75.1% | U251 CNS 29.8% | PC-3 prostate 44.6% | UACC-62 melanoma 17.5% | LOX IMVI melanoma 13.7% | SK-MEL-28 melanoma 26% | SK-MEL-2 melanoma 36% | EKVX NSCLC 20.3% | SN12C renal 34.2% | UO-31 renal 11.7% | TK-10 renal 44% | CCRF-CEM leukemia 14.4%

COc1ccc(CN2C(=O)/C(=C/c3nc(CO)cs3)SC2=S)cc1
inactive: HCT-15 colon 64.2% | HT29 colon 107% | SNB-75 CNS 91.7% | U251 CNS 94% | PC-3 prostate 86.5% | SK-MEL-5 melanoma 97.9% | UACC-62 melanoma 73.4% | LOX IMVI melanoma 42.8% | SK-MEL-28 melanoma 107% | SK-MEL-2 melanoma 98.2% | EKVX NSCLC 100% | SN12C renal 93% | UO-31 renal 67% | TK-10 renal 65.6% | ACHN renal 99.6% | CAKI-1 renal 77% | CCRF-CEM leukemia 61.1% | MOLT-4 leukemia 76.7%

CC(=O)NC(C)(C)C(=O)N1CCC[C@H]1C(=O)NC(C)(C)C(=O)N[C@@H](C)C(=O)NC(C)(C)C(=O)N[C@@H](C)C(=O)N[C@@H](CCC(N)=O)C(=O)NC(C)(C)C(=O)N[C@H](C(=O)NC(C)(C)C(=O)NCC(=O)N[C@@H](CC(C)C)C(=O)NC(C)(C)C(=O)N1CCC[C@H]1C(=O)N[C@H](C(=O)NC(C)(C)C(=O)NC(C)(C)C(=O)N[C@@H](CCC(N)=O)C(=O)N[C@@H](CCC(N)=O)C(=O)N[C@H](CO)Cc1ccccc1)C(C)C)C(C)C
inactive: HCT-15 colon 101% [4.25 µM] | HT29 colon 71% [4.25 µM] | SNB-75 CNS 33.4% [4.25 µM] | U251 CNS 62.3% [4.25 µM] | PC-3 prostate 28.3% [4.25 µM] | SK-MEL-5 melanoma 38.2% [4.25 µM] | UACC-62 melanoma 95.8% [4.25 µM] | LOX IMVI melanoma 84.3% [4.25 µM] | SK-MEL-28 melanoma 65.3% [4.25 µM] | SK-MEL-2 melanoma 91.2% [4.25 µM] | EKVX NSCLC 76.7% [4.25 µM] | SN12C renal 32.2% [4.25 µM] | UO-31 renal 95.8% [4.25 µM] | TK-10 renal 87.1% [4.25 µM] | ACHN renal 110% [4.25 µM] | A498 renal 81.9% [4.25 µM] | CCRF-CEM leukemia 62.8% [4.25 µM] | MOLT-4 leukemia 75.3% [4.25 µM]

Nc1nc(-c2cccc([N+](=O)[O-])c2)c(N=Nc2ccccc2[N+](=O)[O-])s1
active: SNB-75 CNS -14.7% | U251 CNS -79.5% | LOX IMVI melanoma 6.53% | SN12C renal 1.17% | UO-31 renal -36.4% | TK-10 renal -38.6% | ACHN renal -72.6% | CAKI-1 renal -27%
inactive: HCT-15 colon 43.8% | HT29 colon 80.2% | SNB-19 CNS 12.4% | SK-MEL-5 melanoma 47% | UACC-62 melanoma 66.1% | SK-MEL-28 melanoma 88.4% | EKVX NSCLC 48.7% | CCRF-CEM leukemia 46.7% | MOLT-4 leukemia 62%

COc1cc(-c2noc(C[C@@H](NC(=O)OCc3ccccc3)C(C)C)n2)cc(OC)c1OC
inactive: HCT-15 colon 97.4% | HT29 colon 104% | SNB-75 CNS 76.3% | U251 CNS 98.4% | PC-3 prostate 97% | SK-MEL-5 melanoma 99.3% | UACC-62 melanoma 88.4% | LOX IMVI melanoma 101% | SK-MEL-28 melanoma 100% | SK-MEL-2 melanoma 99.3% | EKVX NSCLC 96.9% | SN12C renal 90.1% | UO-31 renal 89.8% | TK-10 renal 96.1% | ACHN renal 102% | CAKI-1 renal 100% | CCRF-CEM leukemia 99.9% | MOLT-4 leukemia 93.9%

CCN1C(=O)N(CC)C2SC(N/N=C/c3ccccc3F)=NC21 (stereo unspecified)
inactive: HCT-15 colon 16.2% | SNB-75 CNS 21.5% | U251 CNS 16.4% | PC-3 prostate 29.8% | SK-MEL-5 melanoma 11.1% | UACC-62 melanoma 37.6% | LOX IMVI melanoma 15.6% | SK-MEL-28 melanoma 54.8% | SK-MEL-2 melanoma 12% | SN12C renal 34.6% | UO-31 renal 50.2% | TK-10 renal 87.7% | ACHN renal 34.4% | CAKI-1 renal 31.3% | CCRF-CEM leukemia 20% | MOLT-4 leukemia 15.5%
active: HT29 colon 0.675% | A498 renal -22.1%

CCOC(=O)C1=C(C)Nc2nnc(Nc3ccccc3)n2C1c1ccccc1 (stereo unspecified)
inactive: HCT-15 colon 58.1% | HT29 colon 79.4% | SNB-75 CNS 70.5% | U251 CNS 45.4% | PC-3 prostate 73.5% | SK-MEL-5 melanoma 89.9% | UACC-62 melanoma 75.3% | LOX IMVI melanoma 59.2% | SK-MEL-28 melanoma 89.9% | SK-MEL-2 melanoma 99.7% | EKVX NSCLC 69% | SN12C renal 30.5% | UO-31 renal 69.5% | TK-10 renal 81.8% | ACHN renal 14.7% | CAKI-1 renal 69% | CCRF-CEM leukemia 69.5%

Nc1ccc(-c2nnc(SCc3ccc(O)c4ncccc34)o2)cc1
active: HT29 colon 8.36% | SNB-19 CNS 8.55% | U251 CNS -6.47% | PC-3 prostate 0.0718% | SK-MEL-5 melanoma -20.5% | UACC-62 melanoma -54.4% | LOX IMVI melanoma 0.185% | SK-MEL-2 melanoma 3.45% | EKVX NSCLC -5.86% | SN12C renal 6.01% | UO-31 renal -12.5% | TK-10 renal 1.68% | ACHN renal 2.17% | CAKI-1 renal 4.38% | A498 renal -40.1% | CCRF-CEM leukemia 5.03% | MOLT-4 leukemia 5.7%
inactive: HCT-15 colon 10.2% | SK-MEL-28 melanoma 10.6%

O=C(CCCCCCN1CC(=O)N2[C@@H](c3cccc(Br)c3)c3[nH]c4ccccc4c3C[C@H]2C1=O)NO
inactive: HCT-15 colon 68.7% | HT29 colon 14.8% | SNB-19 CNS 38% | U251 CNS 25% | PC-3 prostate 32.8% | SK-MEL-5 melanoma 15.2% | SK-MEL-28 melanoma 26.6% | SK-MEL-2 melanoma 33.5% | EKVX NSCLC 54.8% | SN12C renal 44.7% | UO-31 renal 46.2% | TK-10 renal 28.1% | ACHN renal 73.4% | CAKI-1 renal 23.1% | A498 renal 49.4% | CCRF-CEM leukemia 14.9% | MOLT-4 leukemia 12.4%
active: UACC-62 melanoma 1.57% | LOX IMVI melanoma -59.8%

Oc1ccc(CSc2nnc(-c3ccc(Br)cc3)n2-c2ccccc2)c2cccnc12
active: U251 CNS 7.75% | UACC-62 melanoma 0.404% | UO-31 renal 8.19%
inactive: HCT-15 colon 15.7% | HT29 colon 89.6% | SNB-19 CNS 17.8% | PC-3 prostate 29.5% | SK-MEL-5 melanoma 12% | LOX IMVI melanoma 36.2% | SK-MEL-28 melanoma 40.9% | SK-MEL-2 melanoma 39.4% | EKVX NSCLC 43.1% | SN12C renal 35% | TK-10 renal 36.5% | ACHN renal 27% | CAKI-1 renal 36.7% | A498 renal 63.8% | CCRF-CEM leukemia 22.9% | MOLT-4 leukemia 32.3%

Cc1nn(-c2ccc(Cl)cc2)c(C)c1N=Nc1ccc2oc(=O)ccc2c1
inactive: HCT-15 colon 81.4% | HT29 colon 94.5% | SNB-19 CNS 97.3% | U251 CNS 82.8% | PC-3 prostate 80.3% | SK-MEL-5 melanoma 84.3% | UACC-62 melanoma 80.5% | LOX IMVI melanoma 69.6% | SK-MEL-28 melanoma 82.5% | SK-MEL-2 melanoma 110% | EKVX NSCLC 85.6% | SN12C renal 56.4% | UO-31 renal 64.8% | TK-10 renal 89.6% | ACHN renal 79.4% | CAKI-1 renal 73.7% | A498 renal 85.6% | CCRF-CEM leukemia 82% | MOLT-4 leukemia 89.3%

O=C(O)c1ccc(-n2cc(CNc3ccc(F)cc3)c(-c3ccc(C(F)(F)F)cc3)n2)cc1
inactive: HCT-15 colon 65.4% | HT29 colon 96.9% | SNB-19 CNS 84.3% | U251 CNS 79.3% | PC-3 prostate 79.4% | SK-MEL-5 melanoma 67.9% | UACC-62 melanoma 89.9% | LOX IMVI melanoma 99.5% | SK-MEL-28 melanoma 88.1% | SK-MEL-2 melanoma 110% | EKVX NSCLC 74.4% | SN12C renal 94.4% | UO-31 renal 67.2% | TK-10 renal 110% | ACHN renal 76.6% | CAKI-1 renal 76.2% | A498 renal 90.3% | CCRF-CEM leukemia 81.9% | MOLT-4 leukemia 81%

Oc1ccc(CSc2nnc(-c3ccc(Br)cc3)o2)c2cccnc12
active: UO-31 renal 7.37%
inactive: HCT-15 colon 10.7% | HT29 colon 111% | SNB-19 CNS 20% | U251 CNS 12.5% | PC-3 prostate 23% | SK-MEL-5 melanoma 12% | UACC-62 melanoma 27.3% | LOX IMVI melanoma 20.3% | SK-MEL-28 melanoma 32.8% | SK-MEL-2 melanoma 68.1% | EKVX NSCLC 58.9% | SN12C renal 45.2% | TK-10 renal 60% | ACHN renal 17.8% | CAKI-1 renal 25.6% | A498 renal 74.5% | CCRF-CEM leukemia 15.2% | MOLT-4 leukemia 24.1%

O=C(CCCCCCN1CC(=O)N2[C@@H](c3cc(F)cc(F)c3)c3[nH]c4ccccc4c3C[C@H]2C1=O)NO
inactive: HCT-15 colon 96.7% | HT29 colon 47.8% | SNB-19 CNS 65.9% | U251 CNS 57.3% | PC-3 prostate 48.5% | SK-MEL-5 melanoma 47.2% | UACC-62 melanoma 21.4% | LOX IMVI melanoma 19.6% | SK-MEL-28 melanoma 52.7% | SK-MEL-2 melanoma 62.1% | EKVX NSCLC 78.9% | SN12C renal 71.9% | UO-31 renal 61.6% | TK-10 renal 69.6% | ACHN renal 88.8% | CAKI-1 renal 64.7% | A498 renal 77.6% | CCRF-CEM leukemia 16.5% | MOLT-4 leukemia 14.2%
